Reference: the supplement of paper PMC10127200
Counter-ions that a name gives are not always drawn.

Key:
Assay in all cases: Euclidean distance of Cell Painting phenotypic profile (signed KS, 77 features) to DMSO centroid (dimensionless distance); 5 or 10 uM (library dependent); higher = stronger phenotypic change vs DMSO (phenoactivity)
Conditions in all cases: 48 h
786-O = system: 786-O
Summary of the method: (§1)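 Five cancer lines and a healthy fibroblast line received library compounds at 10 or 5 uM (library-dependent, 0.1% DMSO final) for 48 h. Stained cells were imaged confocally at 20X (9 fields/well). Harmony extracted 77 features, each scored as a signed Kolmogorov-Smirnov statistic against same-plate vehicle wells. Profiles were plate-position corrected, correlation-weighted and replicate-averaged at the top dose. Phenoactivity is the Euclidean distance from each profile to the median vehicle profile.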

A549 = system: A549
Summary of the method: as §1

DU145 = system: DU145
Summary of the method: as §1

FB = system: FB
Summary of the method: as §1

HEPG2 = system: HEPG2
Summary of the method: as §1

OVCAR4 = system: OVCAR4
Summary of the method: as §1

Row | SMILES | Euclidean distance (786-O) | Euclidean distance (A549) | Euclidean distance (DU145) | Euclidean distance (FB) | Euclidean distance (HEPG2) | Euclidean distance (OVCAR4)
1 | NC(=O)N1CCC(CC(=O)N2CCC([C@H]3c4ncc(Br)cc4CCc4cc(Cl)cc(Br)c43)CC2)CC1 [Lonafarnib] | 2.24 | 1.63 | 1.33 | 2.36 | 1.1 | 1.63
2 | N=C(NCCCCCCNC(=N)NC(=N)Nc1ccc(Cl)cc1)NC(=N)Nc1ccc(Cl)cc1 [Chlorhexidine] | 2.05 | 3.54 | 1.97 | 2.12 | 2.92 | 3.25
3 | CCOc1ccc(Cc2cc([C@@H]3O[C@H](CO)[C@@H](O)[C@H](O)[C@H]3O)ccc2Cl)cc1 [Dapagliflozin] | 1.1 | 1.19 | 1.1 | 1.39 | 0.432 | 1.01
4 | CCn1c(=O)c2c(nc(/C=C/c3ccc(OC)c(OC)c3)n2C)n(CC)c1=O [Istradefylline] | 1.47 | 1.5 | 0.734 | 1.18 | 0.77 | 1.44
5 | Nc1ccn([C@@H]2O[C@H](CO)[C@@H](O)[C@H]2O)c(=O)n1 [Cytidine] | 1.92 | 0.659 | 1.04 | 0.943 | 1.9 | 1
6 | CC(C)c1cc(-c2ccc(F)c3ccccc23)nc(N)n1 | 0.8 | 0.73 | 0.946 | 0.742 | 1 | 1.28
7 | Nc1ccc(S(=O)(=O)Nc2ccc(Cl)nn2)cc1 [Sulfachloropyridazine] | 1.32 | 1.01 | 0.856 | 0.835 | 0.669 | 1.25
8 | O=C(O)c1ccccc1OP(=O)(O)O [Fosfosal] | 0.982 | 0.849 | 0.86 | 0.671 | 0.711 | 1.11
9 | CN(C)CCCOc1nn(Cc2ccccc2)c2ccccc12 [Benzydamine HCl] | 1.26 | 0.962 | 1.75 | 1.24 | 0.87 | 1.33
10 | Nc1nnc(-c2cccc(Cl)c2Cl)c(N)n1 [Lamotrigine] | 0.851 | 1.05 | 0.825 | 1.12 | 0.712 | 1.42
11 | OCc1ccccc1O[C@@H]1O[C@H](CO)[C@@H](O)[C@H](O)[C@H]1O [Salicin] | 1.17 | 0.655 | 0.503 | 0.638 | 0.419 | 1.21
12 | CCNC(=O)[C@@H]1CCCN1C(=O)[C@H](CCCNC(=N)N)NC(=O)[C@H](CC(C)C)NC(=O)[C@@H](CC(C)C)NC(=O)[C@H](Cc1ccc(O)cc1)NC(=O)[C@H](CO)NC(=O)[C@H](Cc1c[nH]c2ccccc12)NC(=O)[C@H](Cc1c[nH]cn1)NC(=O)[C@@H]1CCC(=O)N1 [Leuprolide Acetate] | 0.73 | 0.754 | 0.992 | 0.659 | 0.515 | 0.971
13 | CC(C)c1cc(C(C)C)c(CC(=O)NS(=O)(=O)Oc2c(C(C)C)cccc2C(C)C)c(C(C)C)c1 [Avasimibe] | 4.24 | 1.79 | 0.813 | 0.86 | 0.752 | 0.819
14 | O=C(O)c1cc(-c2ccccc2)nc2ccccc12 [Cinchophen] | 1.16 | 1.12 | 1.3 | 1.12 | 1.47 | 0.992
15 | O=C(/C=C/c1ccccc1)NC(NC(=S)Nc1cccc2cccnc12)C(Cl)(Cl)Cl (configuration not stated) [Salubrinal] | 0.979 | 1.28 | 1 | 1.21 | 1.04 | 1.28
16 | C1=N/C2=N/c3ccc(OCCN4CCCC4)c(c3)COC/C=C/COCc3cccc(c3)C(=C1)N2 [Pacritinib (SB1518)] | 3.54 | 3.52 | 2.51 | 3.49 | 3.79 | 3.42
17 | CCN(CC)CCOC(=O)C1(C2CCCCC2)CCCCC1 [Dicyclomine HCl] | 1.23 | 1.1 | 1.39 | 1.16 | 1.04 | 1.43
18 | CC(C)OC(=O)CCC/C=C\C[C@@H]1[C@@H](/C=C/C(F)(F)COc2ccccc2)[C@H](O)C[C@@H]1O [Tafluprost] | 1.72 | 1.49 | 0.876 | 1.25 | 0.711 | 0.833
19 | Nc1nccs1 [Aminothiazole] | 0.905 | 1.79 | 2.14 | 1.92 | 0.971 | 1.9
20 | O=C(O)c1ccccc1Nc1cccc(C(F)(F)F)c1 [Flufenamic acid] | 1.11 | 1.08 | 0.674 | 1.09 | 0.711 | 1.36
21 | CC(C)NC[C@@H](C(=O)N1CCN(c2ncnc3c2[C@H](C)C[C@H]3O)CC1)c1ccc(Cl)cc1 | 2.01 | 1.92 | 1.44 | 2.24 | 1.1 | 1.13
22 | CC(C)(S)[C@@H](N)C(=O)O [Penicillamine] | 1.02 | 1.29 | 0.756 | 1.13 | 1.02 | 1.22
23 | CC(=O)O[C@H]1C[C@@]2(C)[C@@H](C[C@@H](O)[C@H]3[C@@]4(C)CC[C@@H](O)[C@@H](C)[C@@H]4CC[C@@]32C)/C1=C(\CCC=C(C)C)C(=O)O [Fusidate Sodium] | 1.27 | 0.59 | 1.88 | 1.32 | 0.533 | 1.2
24 | O=c1cc(N2CCOCC2)oc2c1ccc1ccccc12 | 0.913 | 1.57 | 1.41 | 3.23 | 1.42 | 4.01

Row | SMILES | Euclidean distance (786-O) | Euclidean distance (A549) | Euclidean distance (DU145) | Euclidean distance (FB) | Euclidean distance (HEPG2) | Euclidean distance (OVCAR4)
25 | CC(C)(C)NC(=O)[C@H]1CC[C@H]2[C@@H]3CC[C@H]4NC(=O)C=C[C@]4(C)[C@H]3CC[C@]12C [Finasteride] | 1.26 | 0.717 | 0.682 | 0.871 | 0.391 | 1.18
26 | CN(C)c1ccc(-c2nc3ncc(Cl)c(N4CCN(CC(=O)Nc5nccs5)CC4)c3[nH]2)cc1 | 1.74 | 1.55 | 1.32 | 1.56 | 0.715 | 1.59
27 | O=S(=O)(O)CCS [Mesna] | 0.758 | 0.755 | 0.968 | 0.772 | 2.1 | 1.22
28 | O=C(O[C@@H]1C[C@@H]2C[C@H]3C[C@H](C1)N2CC3=O)c1c[nH]c2ccccc12 [Dolasetron] | 1.37 | 2.35 | 2.37 | 1.37 | 0.624 | 2.04
29 | CC[C@]1(O)C[C@H]2CN(CCc3c([nH]c4ccccc34)[C@@](C(=O)OC)(c3cc4c(cc3OC)N(C=O)[C@H]3[C@@](O)(C(=O)OC)[C@H](OC(C)=O)[C@]5(CC)C=CCN6CC[C@]43[C@@H]65)C2)C1 [Vincristine] | 3.12 | 2.61 | 4.78 | 3.47 | 3.99 | 2.86
30 | N#CSc1cc(SC#N)c(N)nc1N | 0.526 | 2.18 | 0.906 | 1.25 | 1.27 | 1.14
31 | CC1(C)NC(=O)N(c2ccc([N+](=O)[O-])c(C(F)(F)F)c2)C1=O [Nilutamide] | 0.81 | 0.753 | 1.03 | 0.9 | 0.474 | 0.959
32 | Cc1ncc([N+](=O)[O-])n1CC(O)CCl (configuration not stated) [Ornidazole] | 1.17 | 0.686 | 0.775 | 1.03 | 0.557 | 0.676
33 | CO[C@H]1C(=O)[C@]2(C)[C@@H](OC)C[C@H]3OC[C@@]3(OC(C)=O)[C@H]2[C@H](OC(=O)c2ccccc2)[C@]2(O)C[C@H](OC(=O)[C@H](O)[C@@H](NC(=O)OC(C)(C)C)c3ccccc3)C(C)=C1C2(C)C [Cabazitaxel] | 3.68 | 3.16 | 3.88 | 2.6 | 1.97 | 2.5
34 | COc1ncc(-c2ccc3nccc(-c4ccnnc4)c3c2)cc1NS(=O)(=O)c1ccc(F)cc1F | 4.98 | 3.16 | 2.84 | 3.96 | 2.53 | 3.04
35 | CCC(C(=O)O)c1ccc(N2Cc3ccccc3C2=O)cc1 (configuration not stated) [Indobufen] | 0.947 | 0.717 | 1.19 | 1.01 | 0.618 | 1.31
36 | CN(CCOc1ccc(CC2SC(=O)NC2=O)cc1)c1ccccn1 (configuration not stated) [Rosiglitazone] | 1.31 | 0.979 | 0.878 | 1.79 | 0.962 | 1.14
37 | C1CCN2C[C@@H]3C[C@@H](CN4CCCC[C@@H]34)[C@H]2C1 [(-)-Sparteine Sulfate] | 0.93 | 0.957 | 0.846 | 1.03 | 0.474 | 1.04
38 | CCN(CC)CC(=O)Oc1ccc(NC(C)=O)cc1 [Propacetamol hydrochloride] | 1.3 | 0.77 | 1.22 | 0.897 | 1.14 | 1.47
39 | C[C@]12CC[C@@H]3c4ccc(O)cc4C[C@@H](CCCCCCCCC[S+]([O-])CCCC(F)(F)C(F)(F)F)[C@H]3[C@@H]1CC[C@@H]2O (some centres not stated) [Fulvestrant] | 1.83 | 1.67 | 0.894 | 1.18 | 0.76 | 1.56
40 | CC(C)NCC(O)c1ccc(O)c(O)c1 (configuration not stated) [Isoprenaline HCl] | 1.55 | 1.42 | 1.07 | 1.04 | 0.596 | 1.2
41 | COc1ccnc2[nH]cc(C(=O)C(=O)N3CCN(C(=O)c4ccccc4)C[C@H]3C)c12 | 0.998 | 1.1 | 0.533 | 0.737 | 0.554 | 1.47
42 | CC1CCN(CC[C@H]2CCCN2S(=O)(=O)c2cccc(O)c2)CC1 | 0.546 | 0.904 | 0.705 | 1.11 | 1.48 | 0.827
43 | Cc1cc(C2CCCCC2)n(O)c(=O)c1 [Ciclopirox] | 2.74 | 2.85 | 2.81 | 3.29 | 3.45 | 3.51
44 | Oc1c(Cl)cc(Cl)cc1Sc1cc(Cl)cc(Cl)c1O [Bithionol] | 0.758 | 0.588 | 0.524 | 0.97 | 1.02 | 1.23
45 | CC(C(=O)O)c1ccc(CC2CCCC2=O)cc1 (configuration not stated) [Loxoprofen] | 1.12 | 0.954 | 0.808 | 1.12 | 0.384 | 0.794
46 | C=C1/C(=C\C=C2/CCC[C@]3(C)[C@@H]([C@H](C)/C=C/[C@@H](O)C4CC4)CC[C@@H]23)C[C@@H](O)C[C@@H]1O [Calcipotriene] | 0.625 | 1.01 | 0.941 | 2.13 | 0.91 | 1.51
47 | NC(=S)N/N=C/c1ncccc1N [Triapine] | 3.56 | 2.65 | 3.67 | 3.09 | 2.83 | 3.6
